# Experiments:
# Assay in all cases: SPOT peptide array binding signal intensity (averaged, normalized) (arbitrary units (background-subtracted, floor 0; scale differs between SH3 domains)); higher = stronger binding of the SH3 domain to the peptide
# [1] = molecular target: ScBbc1
# Outline: (§1)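 Peptides were synthetic 15-mers on cellulose membranes, with every cysteine replaced by serine. They were incubated overnight at 4°C with GST-SH3 domains from four yeast species at 10 μg/ml in TBS-based blocking buffer. Binding signal, the replicate-averaged normalized and background-subtracted spot intensity, is in arbitrary units that differ between domains.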
# [2] = molecular target: ScBem1-D1
# Outline: as §1
# [3] = molecular target: ScBzz1-D1
# Outline: as §1
# [4] = molecular target: ScBzz1-D2
# Outline: as §1
# [5] = molecular target: ScCyk3
# Outline: as §1
# [6] = molecular target: ScFus1
# Outline: as §1
# [7] = molecular target: ScHof1
# Outline: as §1
# [8] = molecular target: ScHse1
# Outline: as §1
# [9] = molecular target: ScLsb1
# Outline: as §1
# [10] = molecular target: ScLsb2
# Outline: as §1
# [11] = molecular target: ScLsb3
# Outline: as §1
# [12] = molecular target: ScLsb4
# Outline: as §1
# [13] = molecular target: ScMyo3
# Outline: as §1
# [14] = molecular target: ScMyo5
# Outline: as §1
# [15] = molecular target: ScNbp2
# Outline: as §1
# [16] = molecular target: ScPex13
# Outline: as §1
# [17] = molecular target: ScRvs167
# Outline: as §1
# [18] = molecular target: ScSho1
# Outline: as §1
# [19] = molecular target: ScSla1-D1-D2
# Outline: as §1
# [20] = molecular target: ScSla1-D3
# Outline: as §1
# [21] = molecular target: SpAbp1-D1
# Outline: as §1
# [22] = molecular target: SpBbc1
# Outline: as §1
# [23] = molecular target: SpBzz1-D1
# Outline: as §1
# [24] = molecular target: SpBzz1-D2
# Outline: as §1
# [25] = molecular target: SpCyk3
# Outline: as §1
# [26] = molecular target: SpHof1
# Outline: as §1
# [27] = molecular target: SpHof1-2
# Outline: as §1
# [28] = molecular target: SpHof1-3
# Outline: as §1
# [29] = molecular target: SpHse1
# Outline: as §1
# [30] = molecular target: SpLsb1
# Outline: as §1
# [31] = molecular target: SpLsb4
# Outline: as §1
# [32] = molecular target: SpMyo1
# Outline: as §1
# [33] = molecular target: SpNbp2
# Outline: as §1
# [34] = molecular target: SpPex13
# Outline: as §1
# [35] = molecular target: SpRvs167
# Outline: as §1
# [36] = molecular target: SpSla1-D1-D2
# Outline: as §1
# [37] = molecular target: SpSla1-D3
# Outline: as §1
binder,measurement,setting,value
FPPKRKPLLRPQRSD,SPOT peptide array binding signal intensity,[1],294
same,SPOT peptide array binding signal intensity,[2],87
same,SPOT peptide array binding signal intensity,[3],10.5
same,SPOT peptide array binding signal intensity,[4],50
same,SPOT peptide array binding signal intensity,[5],38
same,SPOT peptide array binding signal intensity,[6],138
same,SPOT peptide array binding signal intensity,[7],0.25
same,SPOT peptide array binding signal intensity,[8],1190
same,SPOT peptide array binding signal intensity,[9],27.8
same,SPOT peptide array binding signal intensity,[10],30
same,SPOT peptide array binding signal intensity,[11],2030
same,SPOT peptide array binding signal intensity,[12],71
same,SPOT peptide array binding signal intensity,[13],7.75
same,SPOT peptide array binding signal intensity,[14],2.75
same,SPOT peptide array binding signal intensity,[15],761
same,SPOT peptide array binding signal intensity,[16],52.5
same,SPOT peptide array binding signal intensity,[17],410
same,SPOT peptide array binding signal intensity,[18],1040
same,SPOT peptide array binding signal intensity,[19],1030
same,SPOT peptide array binding signal intensity,[20],16
same,SPOT peptide array binding signal intensity,[21],874
same,SPOT peptide array binding signal intensity,[22],37
same,SPOT peptide array binding signal intensity,[23],444
same,SPOT peptide array binding signal intensity,[24],0.5
same,SPOT peptide array binding signal intensity,[25],5
same,SPOT peptide array binding signal intensity,[26],182
same,SPOT peptide array binding signal intensity,[27],16.8
same,SPOT peptide array binding signal intensity,[28],285
same,SPOT peptide array binding signal intensity,[29],326
same,SPOT peptide array binding signal intensity,[30],153
same,SPOT peptide array binding signal intensity,[31],1630
same,SPOT peptide array binding signal intensity,[32],22.8
same,SPOT peptide array binding signal intensity,[33],286
same,SPOT peptide array binding signal intensity,[34],26
same,SPOT peptide array binding signal intensity,[35],536
same,SPOT peptide array binding signal intensity,[36],2
same,SPOT peptide array binding signal intensity,[37],3

# Source: the supplement of paper PMC4466140
